{"source": "PubChem BioAssay AID624320", "about": "(Broad Institute, 2012)", "biological_target": "Protein disulfide-isomerase A6 (Homo sapiens) (UniProt Q15084)", "sequence (Q15084 whole entry, looked up)": "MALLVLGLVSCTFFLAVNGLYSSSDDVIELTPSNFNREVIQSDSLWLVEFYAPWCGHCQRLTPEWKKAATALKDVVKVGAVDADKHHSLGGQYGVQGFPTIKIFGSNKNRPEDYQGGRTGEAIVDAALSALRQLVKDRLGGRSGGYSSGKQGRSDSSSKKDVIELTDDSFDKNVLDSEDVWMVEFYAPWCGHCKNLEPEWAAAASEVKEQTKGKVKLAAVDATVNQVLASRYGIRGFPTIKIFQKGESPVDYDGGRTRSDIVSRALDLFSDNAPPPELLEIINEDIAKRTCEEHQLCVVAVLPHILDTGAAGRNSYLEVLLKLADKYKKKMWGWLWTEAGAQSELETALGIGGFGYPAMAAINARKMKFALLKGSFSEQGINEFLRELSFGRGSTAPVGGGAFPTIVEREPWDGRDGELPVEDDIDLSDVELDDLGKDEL", "assay": "ERp5 reductase inhibition selectivity check, dose response, selectivity assay for PDI inhibitor antithrombotic project, biochemical, insulin aggregation absorbance, dry powder samples (AID 624320)", "note": "Active and inactive are the calls of the source.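 The calls were made as follows: active = compounds lowering absorbance whose fitted half-effect dose is at most twice the highest valid tested dose; inconclusive = flat fit between 30 and 70% inhibition, or poor fit; inactive = the rest, including opposite-direction activity.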", "data": [{"smiles": "C[C@H]1CN([C@@H](C)CO)C(=O)c2cccc(NS(C)(=O)=O)c2O[C@H]1CN(C)Cc1ccc(Oc2ccccc2)cc1", "values": [{"measurement": "outcome", "result": "inactive"}]}]}
